# Screens (PubChem)
# In the library only some 6% were active in any assay of this set; here they are far more common.
# D1 PAM: human D1 dopamine receptor positive modulation; potentiation, % at 10 µM; P21728; 360,000 tested, 0.036% active; HEK293 TREx D1 cells, calcium flux, dopamine EC20 potentiation; in the data active = potentiation above about 30%
# D1 ag: human D1 receptor agonism; HEK293 T-REx D1 cells, calcium flux, agonist mode; activation, % at 2 µM; 360,000 tested, 1% active; in the data active = activation above about 30%
#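 Tetracycline-induced HEK293 TREx D1 cells, force-coupled to calcium signalling, were dye-loaded with a no-wash calcium kit. Compound was pin-added after a 10 s baseline. Fluorescence was read kinetically at 1 cycle/s for 180 s, with calcium rises flagged as agonism.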
# D1 antag: blocks dopamine activation of the human D1 receptor; 360,000 tested, 3.2% active; HEK293 TREx D1 cells, calcium flux, dopamine EC80; hits give low values; activity change, negative = inhibition, % at 10 µM; P21728; AID 504652; in the data active = activity change below about -30%
#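 Inducible Hek293 Trex D1 cells (tetracycline, overnight, 30 C). Calcium dye 30–90 min RT. Antagonist mode: EC80 dopamine added after 180 s compound read.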
# D3 antag: antagonists of human D3 dopamine receptor. P35462. D3R cells, DiscoveRx beta-arrestin luminescence, antagonist mode; hits give low values. max response, negative = inhibition, %. 360,000 tested, 2.5% active; in the data active = max response below about -50%; inconclusive = no clear call, values can overlap the other calls
# Target sequence (P35462 whole entry, looked up): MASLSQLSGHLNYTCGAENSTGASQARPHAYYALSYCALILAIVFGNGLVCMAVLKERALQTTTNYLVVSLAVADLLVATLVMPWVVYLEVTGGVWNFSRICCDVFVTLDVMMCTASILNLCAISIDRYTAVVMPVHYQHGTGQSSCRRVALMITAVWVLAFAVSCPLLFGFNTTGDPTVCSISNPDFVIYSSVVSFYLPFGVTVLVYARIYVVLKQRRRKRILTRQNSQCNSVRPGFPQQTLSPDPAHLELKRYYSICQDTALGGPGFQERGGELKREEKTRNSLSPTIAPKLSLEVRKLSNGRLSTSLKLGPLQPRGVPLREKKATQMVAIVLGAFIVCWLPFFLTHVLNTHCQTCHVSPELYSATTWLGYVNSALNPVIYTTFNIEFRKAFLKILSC
#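 Cells expressing the human receptor were seeded at 1500 cells/well, incubated overnight at 37 degrees C in 5% CO2, then exposed to library compounds with dopamine controls for 90 minutes at 37 degrees C before luminescent detection.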
# DRD3 agonist: D3 dopamine receptor (human) agonism | P35462 | D3R DiscoveRx beta-arrestin cells, luminescence, 90 min | max activation, % | 410,000 tested, 0.58% active; in the data active = max activation above about 30%
#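 Agonist mode: compounds and dopamine controls were applied to plated cells for 90 min at 37 degrees C after an overnight attachment at 1500 cells/well. Luminescent read-out followed 30 - 60 minutes at room temperature with DiscoveRx detection reagent.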
# Numbers stand for hits; . = inactive; ? = inconclusive; / = not tested or not shown.
SMILES,D1 PAM,D1 ag,D1 antag,D3 antag,DRD3 agonist
O=C(Nc1ccccc1C(=O)NCCCN1CCOCC1)c1ccc(Cl)cc1,.,.,.,-54,.
CC1CCN(C(=O)CSCC(=O)Nc2nc(-c3cccs3)cs2)CC1,.,.,.,.,.
CCN=c1scc(C)n1/N=C/c1ccc(O)c(O)c1O,.,.,.,.,.
CNC(=S)N/N=C/c1ccc(C(C)C)cc1,/,/,/,-59,.
O=C(NS(=O)(=O)c1ccc2c(c1)OCCO2)c1ccccc1,.,.,.,-85.2,.
C=C1CC(COc2ccc3c(C)c(Cl)c(=O)oc3c2)(c2ccccc2)OC1=O (configuration not stated),/,/,/,-99,.
Cc1ccc(NC(=O)CSc2n[nH]c(-c3cccnc3)n2)c(Br)c1,/,.,-32,.,.
COCCNC(=S)Nc1ccc(Cl)c(Cl)c1,.,.,.,.,.
c1ccc2c(c1)CCc1ccccc1C2=C1CCNCC1,/,/,/,-85.1,.
CCOC(=O)c1c(S(=O)(=O)N2CCCC(C(=O)Nc3cccc(CC)c3)C2)c(C)n(CC)c1C (configuration not stated),.,.,.,/,.
CC(C)(CN1CCCC1)NS(=O)(=O)c1ccc(Cl)cc1,.,.,.,.,.
Cn1c(=O)c2ccccc2n(CC(=O)NC2CCCCC2)c1=O,.,.,.,.,.
COC(=O)C1CCN(c2nc3ccccc3nc2C(C#N)C(=O)NCCc2ccccc2)CC1 (configuration not stated),.,.,-35,.,.
CCCSS/C(CCO)=C(\C)N(C=O)Cc1cnc(C)nc1N,/,/,/,/,.
COc1ccc(N2CCN(C(=O)c3cccn3-c3nnc(N4CCCC4)s3)CC2)cc1,.,.,.,/,.
CC(C)CCn1c(=O)c2cccnc2n(CC(=O)Nc2ccc(F)cc2)c1=O,.,.,.,/,.
Fc1ccc(Nc2nc3nonc3nc2Nc2cccc(C(F)(F)F)c2)cc1,.,.,-36.6,/,.
Cc1cc(/C=N/NC(N)=S)c(O)c(/C=N/NC(N)=S)c1,.,277,.,.,.
COc1ccc(S(=O)(=O)c2cnc(SCC(=O)Nc3cc(F)ccc3C)[nH]c2=O)cc1Cl,.,.,.,/,.
S=C(NCCc1ccccc1)NC1CC1,.,.,.,.,.
CCC(C)c1ccc(O)c(NC(=S)NC(=O)c2cccnc2)c1 (configuration not stated),.,.,.,-63,.
COc1cccc(-c2nn(-c3ccc(C)cc3)cc2C(=O)NCC2CCCO2)c1 (configuration not stated),.,.,.,.,.
COC1=CC(=O)C=C(OC)C1=O,/,/,/,-121.3,.
COc1ccccc1N1CCN(C(=O)CSc2nc(C)c(C)c(=O)[nH]2)CC1,.,.,-30,.,.
COc1ccccc1C(=O)NCCC(=O)NCC(c1ccccc1OC)N1CCCC1 (configuration not stated),.,.,.,.,.
SMILES,D1 PAM,D1 ag,D1 antag,D3 antag,DRD3 agonist
N#Cc1nc(COc2ccccc2Cl)oc1N1CCCC1,.,.,-31,.,.
CCC(C)NC(=O)CCc1c(C)nc2cc(-c3ccc(OC)cc3OC)nn2c1C (configuration not stated),.,.,.,/,.
Cc1cccc(NS(=O)(=O)c2cccc(C(=O)Nc3cccc(C(=O)O)c3)c2)c1,.,.,.,.,.
CC1CC(C)CN(c2ccc([N+](=O)[O-])nc2)C1 (configuration not stated),.,.,.,.,.
CC(C)C(c1nnnn1C(C)(C)C)N1CCOCC1 (configuration not stated),.,.,.,-61,.
CCOc1ccc(NC(=O)CN2C(C(=O)OC)=C(c3ccccc3)c3cc(Cl)ccc3S2(=O)=O)cc1,.,.,.,/,.
C#Cc1ccc(C(=O)NCc2ccc(N3CCCC3=O)cc2)cc1,.,.,-32,.,.
CCCNC(=S)N1CCN(C(c2ccccc2)c2ccccc2)CC1,.,.,-33,.,.
O=C(NN=C1CCN(Cc2ccccc2)CC1)c1ccccc1O,.,.,-31,.,.
COc1ccc2oc(-c3ccccc3)c(C(=O)N(C)C)c2c1,.,.,-70.0,.,.
COc1ccccc1-c1noc(-c2ccc(NC3CCCC3)c([N+](=O)[O-])c2)n1,.,.,-40.5,/,.
COC(=O)c1cc(NC(=O)c2ccccc2)c(=O)oc1C,.,.,.,.,.
